Activity calls are given as the source filed them. Unless noted, the rule behind the calls is not given here.

The record followed here is PubChem BioAssay.

Experiment [1] is described as follows: HepG2 liver cancer cell viability effects, profiling panel, resazurin fluorescence, 24 h, PK04 Diversity Set (AID 1172). Note: test concentration not given here. The conditions noted are these: higher = more signal. (Resazurin is reduced to fluorescent resorufin, in cell work by metabolically active cells.)
Experiment [2] is described as follows: basal S. cerevisiae growth modulation, no modifier, primary screen, OD600, strain BY4716, 24 h, basal condition (AID 1173). The conditions noted are these: OD600, 24 h, higher = more signal, called active from +8 up or from −8 down.
The nature of experiment [3]: MM1S myeloma cell viability, profiling panel, resazurin fluorescence, basal, 24 h, PK04 Diversity Set (AID 1174).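 Note: MM1S multiple myeloma cell line; test concentration not given here.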 The conditions noted are these: higher = more signal, called active from +8 up or from −8 down.
The target in experiment [4] is Dihydroorotate dehydrogenase (quinone), mitochondrial (Plasmodium falciparum (isolate 3D7)) (UniProt Q08210). Kind of experiment: PfDHODH enzyme inhibitors, primary screen, biochemical, C-terminal His tag, absorbance 600 nm (AID 1175).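 Note: recombinant parasite enzyme with a five histidine tag at its C terminus; test concentration not given here.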 The note with it: DCIP absorbance 600 nm, higher = more signal, called active from +8 up or from −8 down.
A short description of experiment [5]: P. aeruginosa biofilm formation inhibitors, primary screen, strain PAO1, LB-PBS medium, absorbance 600 nm (AID 1176). Note: test concentration not given here. The note with it: P. aeruginosa PAO1 growth/biofilm, A600, 12 h; higher = more signal.
The nature of experiment [6]: S. cerevisiae RM11-1a growth modifiers, primary screen, strain RM11-1a, OD600, basal, 24 h (AID 1177).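 Note: cultures grown under basal conditions with no added stressor; test concentration not given here.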 The conditions noted are these: OD600, 24 h, higher = more signal, called active from +8 up or from −8 down.
Experiment [7] can be described thus: E. coli acrAB mutant growth effects, primary screen, E. coli filamentation inducers, strain DRC39, OD650, 24 h (AID 1178).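 Note: growth measured as culture turbidity by optical density at 650 nm; test concentration not given here.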 The note with it: higher = more signal, called active from +8 up or from −8 down.
Experiment [8] is described as follows: E. coli acrAB mutant growth effects, primary screen, E. coli filamentation inducers, strain DRC39, OD650, 48 h (AID 1179).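 Note: screen aims at cell division blockers that make cells filament.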 The conditions noted are these: E. coli DRC39 delta-acrAB growth, higher = more signal, called active from +8 up or from −8 down.
Experiment [9] can be described thus: RPMI8226 myeloma cell viability, profiling panel, resazurin fluorescence, basal, 24 h, PK04 Diversity Set (AID 1180).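 Note: RPMI8826 multiple myeloma cell line at 5000 cells per well; test concentration not given here.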 The conditions noted are these: higher = more signal.
In experiment [10] the target is E3 ubiquitin-protein ligase XIAP (Homo sapiens) (UniProt P98170). Kind of experiment: XIAP binders, primary screen, biophysical, small-molecule microarray, fluorescence 635 nm (AID 1181).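 Note: score merges 667 nm emission and signal to noise over triplicate slides.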 The note with it: small-molecule microarray binding, higher = more signal.
E3 ubiquitin-protein ligase XIAP (Homo sapiens), sequence (P98170 whole entry, looked up): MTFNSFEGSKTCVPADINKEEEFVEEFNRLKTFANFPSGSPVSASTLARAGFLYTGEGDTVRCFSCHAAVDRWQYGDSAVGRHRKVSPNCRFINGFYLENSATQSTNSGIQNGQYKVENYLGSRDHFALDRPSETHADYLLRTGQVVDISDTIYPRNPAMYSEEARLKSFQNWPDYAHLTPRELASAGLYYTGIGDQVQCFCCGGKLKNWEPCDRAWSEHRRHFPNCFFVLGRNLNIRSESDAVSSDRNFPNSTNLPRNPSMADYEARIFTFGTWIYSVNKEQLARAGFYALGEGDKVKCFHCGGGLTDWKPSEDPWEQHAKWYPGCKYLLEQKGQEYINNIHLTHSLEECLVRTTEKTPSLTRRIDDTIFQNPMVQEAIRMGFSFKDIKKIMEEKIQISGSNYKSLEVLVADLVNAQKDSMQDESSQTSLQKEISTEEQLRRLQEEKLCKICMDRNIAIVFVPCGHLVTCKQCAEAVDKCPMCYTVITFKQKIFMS

Dihydroorotate dehydrogenase (quinone), mitochondrial (Plasmodium falciparum (isolate 3D7)), sequence (Q08210 whole entry, looked up): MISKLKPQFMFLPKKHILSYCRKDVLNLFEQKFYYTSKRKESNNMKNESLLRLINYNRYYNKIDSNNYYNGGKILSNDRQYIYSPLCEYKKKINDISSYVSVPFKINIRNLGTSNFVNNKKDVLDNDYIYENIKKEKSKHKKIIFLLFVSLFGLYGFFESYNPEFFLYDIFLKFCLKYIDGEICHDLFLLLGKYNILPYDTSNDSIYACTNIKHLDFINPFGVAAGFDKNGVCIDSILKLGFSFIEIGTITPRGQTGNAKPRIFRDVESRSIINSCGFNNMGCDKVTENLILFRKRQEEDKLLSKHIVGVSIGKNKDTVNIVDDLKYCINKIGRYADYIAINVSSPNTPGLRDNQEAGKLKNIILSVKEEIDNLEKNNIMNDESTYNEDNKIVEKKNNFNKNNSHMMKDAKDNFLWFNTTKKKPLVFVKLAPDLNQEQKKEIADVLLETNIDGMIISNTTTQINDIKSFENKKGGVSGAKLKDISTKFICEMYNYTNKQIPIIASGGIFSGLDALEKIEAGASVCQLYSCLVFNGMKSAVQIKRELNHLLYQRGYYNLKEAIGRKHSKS

`CC(C)NC(=O)[C@@H]1c2ccccc2C(=O)N(Cc2ccccc2)[C@H]1c1ccc(CO)cc1`: the z-score in [1] was -0.043; in experiment [2], 0.349 (inactive); in experiment [3], -0.889 (inactive); in experiment [5], 0.292 (inactive); in [6] it was -0.714 (inactive); in [7], 0.0003 (inactive). Besides, the z-score is -0.176 (inactive) in [8] and -0.239 in experiment [9]. The composite z-score is 0.0505 (inactive) in experiment [4] and -0.0473 in [10].
With `COCCOC(=O)N1C(=O)[C@@]2(c3ccccc31)[C@H](C(=O)Nc1nc3ccccc3s1)[C@H]1C(=O)O[C@H](c3ccccc3)[C@H](c3ccccc3)N1[C@@H]2c1ccc(OCCO)cc1`, the z-score in experiment [1] is 0.353; in experiment [2] it was 1.42 (inactive); in [3], -0.477 (inactive); in experiment [5], 3.49 (inactive); in [6], 1.75 (inactive); in [7], 0.0253 (inactive). For the same compound, the z-score in experiment [8] is -0.383 (inactive); in experiment [9], -0.162. The values for the composite z-score in experiment [4] and in [10] were -0.691 (inactive) and 0.0641, respectively.
Turning to `COC(=O)[C@@]1(Cc2ccccc2)[C@H]2c3cc(C(=O)N(C)C)n(Cc4c(-c5ccccc5)noc4C)c3C[C@H]2CN1C(=O)c1ccccc1`, the z-score in [1] is -1.19; in [2], 1.56 (inactive); in [3], -2.41 (inactive); in experiment [5], 1.98 (inactive); in [6], 0.337 (inactive); in experiment [7], -0.539 (inactive). The z-score in experiment [8] is -0.971 (inactive); in experiment [9] it was -2.93. The values for the composite z-score in [4] and in experiment [10] were -0.403 (inactive) and 0.424, respectively.
Consider `CCCCC(CC)C(O)C1C=CC2C(=O)N(c3ccccc3)C(=O)C2N1Nc1ccccc1` (stereo not given), for which the z-score is -1.3 in experiment [1]; -1.14 (inactive) in experiment [2]; -1.51 (inactive) in experiment [3]; 0.462 (inactive) in [5]; -0.347 (inactive) in [6]; -0.556 (inactive) in experiment [7]. Also, the figures for the z-score in experiment [8] and in [9] were -0.945 (inactive) and -1.42, respectively. Moreover, the composite z-score in [4] is -0.524 (inactive); in experiment [10], 0.387.
For the compound `COc1ccc(C#Cc2ccc3c(c2)[C@]2(C(=O)N3)[C@H](c3ccc(O)cc3)N3[C@H](c4ccccc4)[C@H](c4ccccc4)OC(=O)[C@H]3[C@@H]2C(=O)N2CCCCCCC2)cc1`, the z-score is -0.527 in experiment [1]; -1.15 (inactive) in [2]; 0.0901 (inactive) in experiment [3]; 1.44 (inactive) in experiment [5]; -0.404 (inactive) in experiment [6]; -0.525 (inactive) in [7]. In addition, the z-score in [8] was -0.469 (inactive); in experiment [9], 0.326. Moreover, the composite z-score in [4] was -1.4 (inactive); in experiment [10] it was 0.536.
For `CN(C)C(=O)[C@@]1(CCC(=O)OC(C)(C)C)N=C(c2ccc(OCCCO)cc2)O[C@H]1c1ccccc1`, the z-score in [1] was -0.299; in experiment [2], -0.757 (inactive); in [3], -0.441 (inactive); in experiment [5] it was 0.401 (inactive); in [6], -0.346 (inactive); in [7], 0.541 (inactive). For the same compound, the z-score is -0.353 (inactive) in [8] and 0.276 in experiment [9]. Moreover, the composite z-score in experiment [4] was -0.507 (inactive); in [10], -0.168.
Consider `Cc1ccc(S[C@]2(C(=O)NC3CC3)CC(=O)N(C3CCCCC3)[C@@H]2c2ccc(CO)cc2I)cc1`, for which the z-score in experiment [1] is 0.57; in experiment [2], -0.134 (inactive); in experiment [3] it was -0.232 (inactive); in experiment [5], 0.475 (inactive); in experiment [6], 0.537 (inactive); in experiment [7], 0.738 (inactive). The z-score in experiment [8] is 0.377 (inactive); in experiment [9], -1.54. Also, the composite z-score is 1.44 (inactive) in experiment [4] and -0.13 in experiment [10].
For the compound `CC(C)c1ccc(NN2C(C(O)c3c(F)cccc3Cl)C=CC3C(=O)N(c4ccccc4)C(=O)C32)cc1` (stereo not given), the z-score was -1.59 in experiment [1]; -0.134 (inactive) in [2]; -1.35 (inactive) in experiment [3]; 0.807 (inactive) in experiment [5]; 1.5 (inactive) in experiment [6]; -0.576 (inactive) in [7]. For the same compound, the z-score was -0.895 (inactive) in experiment [8] and -1.42 in [9]. In addition, the composite z-score in experiment [4] is 1.36 (inactive); in experiment [10] it was -0.132.
With `COCCOC(=O)N1C(=O)[C@@]2(c3cc(C#Cc4ccc(OC)cc4)ccc31)[C@H](C(=O)N1CCN(c3ncccn3)CC1)[C@H]1C(=O)O[C@H](c3ccccc3)[C@H](c3ccccc3)N1[C@@H]2c1ccc(O)cc1`, the z-score in experiment [1] is -0.221; in experiment [2], 0.558 (inactive); in experiment [3], -1.68 (inactive); in [5], 1.42 (inactive); in experiment [6] it was -0.604 (inactive); in experiment [7], -0.0707 (inactive). Besides, the z-score is 1.09 (inactive) in experiment [8] and 0.0808 in experiment [9]. Also, the values for the composite z-score in experiment [4] and in [10] were -1.45 (inactive) and 0.134, respectively.
`O=C1N(CCS(=O)(=O)c2ccccc2)Cc2ccccc2[C@H]2OC(c3ccc(OCCCO)cc3)=N[C@@]12CCS(=O)(=O)c1ccccc1`: the z-score in [1] is 0.759; in experiment [2], 1.83 (inactive); in experiment [3], 0.935 (inactive); in experiment [5], 0.0533 (inactive); in experiment [6] it was 3.07 (inactive); in experiment [7] it was 1.69 (inactive). In addition, the z-score in experiment [8] is 1.09 (inactive); in experiment [9] it was -0.124. For the same compound, the results for the composite z-score in experiment [4] and in [10] were -0.796 (inactive) and -0.15, respectively.
Turning to `CC(=O)Nc1cc(Br)ccc1C(=O)O`, the z-score in [1] is -0.128; in experiment [2], 0.311 (inactive); in experiment [3], 0.161 (inactive); in [5] it was -0.103 (inactive); in experiment [6] it was -0.129 (inactive); in [7], -0.141 (inactive). In addition, the z-score in experiment [8] is -0.535 (inactive); in experiment [9], 0.357. Also, the composite z-score in experiment [4] is -0.398 (inactive); in [10], -0.239.
